# NS1 function inh = inhibitors of influenza NS1 protein function; Potency, µM (series often up to 46.1 µM); AID 2326; hit rate 0.4% among 270,000; further: actives are rising curves; nearly all actives have a fitted effect of over 50% in size
#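 S. cerevisiae expressing influenza A NS1, grown in glucose, washed, then diluted 1:100 into pH 6.0 -URA galactose medium with 23 nl compound. Growth recovery read as OD600; NS1-free strain serves as control.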
# Pf growth 48h = P. falciparum growth inhibition at 48 hours (one generation) | AID 504832 | P. falciparum luciferase growth in erythrocytes, 48 h | hit rate 5.9% among 310,000 | Potency, µM (top dose mostly 28.7 µM), actives largely listed as inhibitors; active means well fitted inhibition curve with a large enough effect; inconclusive means small, poorly fitted or top-dose-only effect, or another doubt; inactive means no such curve, though single readings can be large or run the other way
#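 Cell-based growth assay: transgenic P. falciparum expressing firefly luciferase, cultured in red cells within RPMI 1640 containing 0.5% w/v Albumax, 24 mM bicarbonate and gentamycin. A drop in luciferase activity indicates inhibition.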
# Pf growth 96h = inhibits malaria parasite growth, 96 h; P. falciparum luciferase reporter growth, 96 h; Potency, µM (series often up to 28.7 µM), actives largely listed as inhibitors; hit rate 6.9% among 320,000; active means well fitted inhibition curve with a large enough effect; inconclusive means small, poorly fitted or top-dose-only effect, or another doubt; inactive means no such curve, though single readings can be large or run the other way
#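 P. falciparum expressing integrated firefly luciferase grown in erythrocytes (2% hematocrit, 0.05% parasitemia final) with compounds for 96 hours at 37 C, 5% CO2. Growth inhibition read as loss of luminescence after adding luciferase detection reagent.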
# RE007 growth inh = less growth of the S. pombe RE007 Vpr strain; S. pombe RE007 Vpr strain, BacTiter-Glo ATP luminescence, 24 h; Potency, µM (series often up to 92.2 µM), actives largely listed as inhibitors; hit rate 0.21% among 360,000; AID 651644; active means well fitted falling curve with a large enough effect; inconclusive means small, poorly fitted or top-dose-only effect; inactive means no such curve, though single readings can be large or run the other way; further: nearly all actives have a fitted effect of over 50% in size
#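 Fission yeast RE007 carrying one integrated HIV-1 vpr copy, seeded at OD 0.01 in PMG+AL medium with 23 nL pinned compound. Grown 24 h at 30 degrees; viability read by BacTiter-Glo luminescence after 5 min.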
# SARS PLpro yeast = blocks SARS-CoV papain-like protease in a yeast assay | S. cerevisiae expressing SARS-CoV PLpro, growth rescue | Potency, µM (doses to about 32.9 µM), actives largely listed as activators | hit rate 0.19% among 330,000; further: nearly all actives have a fitted effect of over 55% in size
# Hits are given with their value; n = inactive; u = inconclusive; x = no result given; [ ] = dose if it differs, or a comment. Only some compounds are listed: those with a hit (about 9.5% of all), similar ones and a draw of the others. Unless noted, the call rests on the fitted dose curve.
SMILES,NS1 function inh,Pf growth 48h,Pf growth 96h,RE007 growth inh,SARS PLpro yeast
CCOc1ccc(C(=O)C(C)OC(=O)CN2C(=O)NC(C)(C)C2=O)cc1 (configuration not stated),x,u,n,n,n
CCOC(=O)C1CCCN(C(=O)c2ccccc2)CC1 (configuration not stated),x,x,x,n,x
CC(C)Cc1nc(N2CCN(C(=O)c3ccco3)CC2)c(C#N)c2c1CCC2,n,2.33µM,n,n,n
CC(C)Cc1nc2sc3c(NCc4ccco4)ncnc3c2c2c1COC(C)(C)C2,n,u,u,n,n
Nc1ccc2nc(-c3cccc(-c4nc5ccc(N)cc5[nH]4)c3)[nH]c2c1,u,1.85µM,n,n,n
COc1ccc(OC)c(NC(=O)c2ccc(CN(c3cc(Cl)ccc3C)S(=O)(=O)c3ccccc3)cc2)c1,n,1.5µM,u,n,n
O=C(Nc1cccc(F)c1)N1CCCC(CNS(=O)(=O)Cc2ccccc2)C1 (configuration not stated),n,n,5.2µM,n,n
NS(=O)(=O)c1ccc(CCNc2ccnc3cc(Cl)ccc23)cc1,n,12µM,n,n,n
O=C(CCN1CCN(c2ccccc2)CC1)c1ccc(Cl)cc1,n,x,n,u,n
CCCCNC(=O)NNC(=O)COc1cccc(C)c1C,n,n,n,n,n
CN(CC(=O)Nc1ccc(F)cc1)C(=O)COC(=O)c1cc(Br)c(Br)s1,x,x,x,n,x
CC1=C(/C=C/C(C)=C/C=C/C(C)=C/C(=O)Nc2ccc(O)cc2)C(C)(C)CCC1,u,11.7µM,u,n,n
Cc1c(Cl)cccc1NC(=O)Nc1cc(C(C)(C)C)on1,n,10µM,u,u,n
Cn1c(Cc2cccs2)nnc1SCC(=O)Nc1ccc(C(N)=O)cc1,x,n,u,n,n
Cc1ccc(Cc2c(-c3ccccc3)nc3cc(C)c(Br)c(C)n23)cc1,x,x,x,n,x
CCOC(=O)CSc1nc2ccccc2c(=O)n1Cc1ccco1,n,n,n,n,n
Cc1ccc(NS(=O)(=O)c2ccc(C(=O)N3CCCCCC3)cc2)cc1,x,10.4µM,u,n,n
NC(=O)c1cccc(-c2cc(Nc3ccc(OC(F)(F)F)cc3)ncn2)c1,n,13.1µM,14.7µM,n,n
COc1ccccc1/C=N/NC(=O)C(=O)Nc1ccccc1OC(F)(F)C(F)F,n,n,n,n,n
CCOC(=O)Cn1c(N2CCOCC2)nc2c1c(=O)[nH]c(=O)n2C,n,n,12µM,n,n
Cc1nnc(SCC(=O)c2c(N)n(C)c(=O)n(C)c2=O)n1Cc1ccccc1,n,n,n,n,22µM
Cc1cc(NC(=O)CCSc2nc(-c3ccco3)cc(C(F)(F)F)n2)n(-c2ccccc2)n1,n,12µM,n,n,n
O=C(O)c1cccc(C[C@H](Br)C(=O)O)c1,n,x,x,x,x
COc1ccc(Cl)cc1C(=O)NNC(=O)c1ccc(F)c(S(=O)(=O)N2CCOCC2)c1,x,x,x,n,n
CCN(c1ccccc1)S(=O)(=O)c1cccc(C(=O)N(C)CC(=O)Nc2ccc(F)c(F)c2F)c1,x,x,x,n,x
SMILES,NS1 function inh,Pf growth 48h,Pf growth 96h,RE007 growth inh,SARS PLpro yeast
CC(C(=O)N(C)c1ccccc1)N1CCN(C(=O)c2ccccc2)CC1 (configuration not stated),n,n,n,u,n
O=C(COc1cccnc1[N+](=O)[O-])Nc1ccc(Cl)c(S(=O)(=O)N2CCOCC2)c1,n,u,u,n,n
Cc1cc(N2CCN(S(=O)(=O)c3ccc(Cl)c(Cl)c3)CC2)c2ccccc2n1,n,12µM,n,n,n
COc1ccc(C2C3=C(CC(C)(C)CC3=O)Oc3ncn(CCCn4ccnc4)c(=N)c32)cc1 (configuration not stated),n,9.28µM,5.22µM,n,n
[O-][n+]1ccccc1/C=C/c1ccccc1,x,x,x,n,x
CCOC(=O)N1CCN(C(=O)CC(C(=O)N2CCc3ccccc32)n2ccnc2)CC1 (configuration not stated),n,0.033µM,n,n,n
CCCC1NC(=O)c2cc3ccccc3cc2-n2c1nc1ccc(F)cc1c2=O (configuration not stated),x,x,x,n,x
O=C(NC1CC1)c1sc2ccccc2c1Cl,n,n,n,u,n
Cc1ccccc1Cn1ccc(NC(=O)CCSc2nc(-c3ccco3)cc(C(F)(F)F)n2)n1,n,n,x,n,n
O=C(NNC1=Nc2ccccc2SC1)c1ccc(F)cc1,n,10µM,u,n,n
CCN(CC)CCNC(=S)Nc1ccc2nc(N3CCN(C)CC3)cc(C)c2c1,n,10µM,n,n,n
O=C(c1noc2c1CCCC2)N1CCc2c([nH]c3ccccc23)C1c1ccccn1 (configuration not stated),n,u,u,n,n
CN(C)S(=O)(=O)c1ccc(-c2csc(N/N=C/c3ccc(O)cc3)n2)cc1,n,0.329µM,0.0657µM,n,n
COc1ccc(C2CC(c3ccccc3OC(C)=O)=NN2C(=O)/C=C/c2ccccc2)cc1OC (configuration not stated),u,2.6µM,u,n,n
O=c1[nH]c(/C=C/c2ccccc2)c([N+](=O)[O-])c(=O)[nH]1,n,n,10µM,n,n
COc1cc(NC(=O)CN2C(=O)c3ccccc3Sc3ccc(C(=O)N4CCOCC4)cc32)cc(OC)c1OC,x,6.6µM,u,n,n
CCCOc1ccccc1OCC(=O)Nc1cc(Cl)ccc1-n1cncn1,x,12µM,9.3µM,n,n
Cc1ccc(OCCN(C)C(=O)C2CCC(=O)N(CCCN3CCOCC3)C2)cc1 (configuration not stated),n,u,u,n,n
O=C(O)c1cccc(NC(=S)NC(NC(=O)c2cccc([N+](=O)[O-])c2)C(Cl)(Cl)Cl)c1 (configuration not stated),u,n,n,n,n
O=C1NC(=Nc2cccc(O)c2)S/C1=C\c1cccnc1,n,u,6.6µM,n,n
COc1ccc(S(=O)(=O)N2CCCCCC2)cc1NC(C)C(=O)Nc1ccc(NC(C)=O)cc1 (configuration not stated),x,x,x,n,x
CCC(CC)C(=O)Oc1c(Sc2ccccc2[N+](=O)[O-])c(C)nn1C(C)(C)C,n,9.3µM,u,n,n
CN(C)C(CNC(=O)c1ccc(Cl)c(S(=O)(=O)N2CCCCCC2)c1)c1ccccc1 (configuration not stated),x,5.2µM,u,n,n
O=C1c2ccccc2C(=O)c2c(NC3CCCCC3)ccc(Nc3ccc(S(=O)(=O)O)cc3)c21,n,x,x,x,x
O=C(Nc1cc(S(=O)(=O)N2CCOCC2)ccc1N1CCCC1)c1ccccc1C(F)(F)F,x,x,x,n,x
CCCCN(CC)CCCNC(=S)Nc1ccc2nc(N3CCN(C)CC3)cc(C)c2c1,n,u,n,n,n
NNc1nc(Nc2ccccc2)nc(Nc2ccccc2)n1,x,8.28µM,n,n,n
CCOc1ccc(Cn2nnc(C(=O)NCCc3ccc(Cl)cc3)c2N)cc1,n,x,5.2µM,n,n
CN(C)CCN(C)Cc1ccccc1Sc1cccc2ccccc12,n,u,13µM,n,n
Cc1cnn(-c2cc(N/N=C/c3ccc(F)cc3)ncn2)c1,n,n,u,n,n
